Data taken from publication PMC4336329 (PLoS ONE, 2015).
About 14,000 (4.5%) of roughly 310,000 compounds showed an effect of 50% or more. Effects have a minus sign here. Shown is part of a subset that was picked to be rich in strong results.

Target: human ether-à-go-go-related gene (hERG) potassium channel (human, UniProt Q12809)
Test: primary screen, population patch clamp on CHO cells stably expressing hERG; higher = less effect of the substance
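Further: peak tail current of the secondary pulse compared with the same well before compound.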

Chain of human ether-à-go-go-related gene (hERG) potassium channel (Q12809 whole entry, looked up): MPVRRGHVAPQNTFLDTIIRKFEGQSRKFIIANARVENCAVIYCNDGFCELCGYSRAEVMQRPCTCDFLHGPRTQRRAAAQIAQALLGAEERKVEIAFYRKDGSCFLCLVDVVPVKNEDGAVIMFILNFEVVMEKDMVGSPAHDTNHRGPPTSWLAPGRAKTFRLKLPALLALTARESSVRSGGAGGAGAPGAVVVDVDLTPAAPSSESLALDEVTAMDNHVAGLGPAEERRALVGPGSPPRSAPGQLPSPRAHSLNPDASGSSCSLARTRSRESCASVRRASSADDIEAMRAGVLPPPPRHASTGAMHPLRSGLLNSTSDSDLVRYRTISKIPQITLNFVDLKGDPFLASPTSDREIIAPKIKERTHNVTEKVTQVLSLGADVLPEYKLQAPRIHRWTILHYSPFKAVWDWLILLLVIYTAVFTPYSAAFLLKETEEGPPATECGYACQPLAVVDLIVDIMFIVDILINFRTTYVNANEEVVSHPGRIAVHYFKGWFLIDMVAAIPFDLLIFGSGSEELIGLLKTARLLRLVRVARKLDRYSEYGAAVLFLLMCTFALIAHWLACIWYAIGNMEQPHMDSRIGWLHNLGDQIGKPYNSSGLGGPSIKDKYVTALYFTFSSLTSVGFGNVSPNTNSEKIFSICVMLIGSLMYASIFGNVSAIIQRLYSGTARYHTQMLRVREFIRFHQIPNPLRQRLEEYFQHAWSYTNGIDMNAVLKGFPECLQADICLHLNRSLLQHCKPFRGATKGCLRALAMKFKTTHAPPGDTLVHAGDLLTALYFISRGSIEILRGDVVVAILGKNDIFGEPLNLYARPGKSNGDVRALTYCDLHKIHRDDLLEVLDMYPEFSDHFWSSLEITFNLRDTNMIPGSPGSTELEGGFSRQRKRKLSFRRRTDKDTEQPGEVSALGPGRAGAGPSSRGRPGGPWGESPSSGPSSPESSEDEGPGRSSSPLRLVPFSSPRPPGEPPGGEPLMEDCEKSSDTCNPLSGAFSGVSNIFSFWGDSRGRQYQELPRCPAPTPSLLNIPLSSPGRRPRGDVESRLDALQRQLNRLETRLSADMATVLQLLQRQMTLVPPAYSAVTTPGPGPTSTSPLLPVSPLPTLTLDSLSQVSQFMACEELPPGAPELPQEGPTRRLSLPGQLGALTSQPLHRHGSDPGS

Compound	hERG current change (%, negative = inhibition) at 10uM [%]
CCCOc1ccc(N2C(=O)CC(NCCc3ccc(S(N)(=O)=O)cc3)C2=O)cc1 (stereo not shown)	-5.4
O=C(Nn1c(SCc2cccc([N+](=O)[O-])c2)nc2ccccc2c1=O)c1ccccc1	-1.31
Cc1cccc(C)c1NC(=O)CNC(=O)C1CCCC1	2.19
COc1ccc(NC(=O)N2CCN(c3ccc([N+](=O)[O-])cc3)CC2)cc1	-36.9
CCc1ccccc1NC(=O)c1ccc(NS(C)(=O)=O)cc1	-42.1
O=C(CCc1ccccc1)Nc1cccc(NC(=O)CCc2ccccc2)c1	-13.4
CC1CCCCN1C(=O)CN1CCC(c2nc3ccc(Cl)cc3[nH]2)CC1 (stereo not shown)	-60.2
O=C(NC1CCCc2ccccc21)c1ccc(Br)cc1 (stereo not shown)	-7.78
CCc1ccc(-c2cc(C)no2)cc1S(=O)(=O)N1CCN(c2ccc(F)cc2)CC1	7.09
O=C(CNc1cc(S(=O)(=O)N2CCCC2)ccc1OCC(F)(F)F)Nc1cc(Cl)cc(Cl)c1	6.5
CCOc1ccc2nc(NCCCNC(=O)c3cc(OC)c(OC)c(OC)c3)c(C#N)cc2c1	-51.3
O=C(c1ccc2c3c(cccc13)C(=O)N(O)C2=O)N1CCCCC1	12.4
COC(=O)c1cc2c(N)c(C(=O)c3ccccc3)sc2nc1C(OC)OC	0.631
Cc1nc(SCC(=O)NCc2ccco2)nc(C)c1C	-6.76
N#Cc1c(C(F)(F)F)cc(-c2ccccc2)nc1SCC(=O)N1CCOCC1	-8.28
CCOc1ccc(S(=O)(=O)NCCC(=O)N2CCN(c3ncccn3)CC2)cc1	-8.57
CC(=O)Nc1c2c(nn1-c1cccc(Cl)c1)CS(=O)C2 (stereo not shown)	-1.6
Cc1cc(Cl)c(S(=O)(=O)Nc2ccc(Cl)cn2)cc1OCC(N)=O	-2.03
COc1ccc(OC)c(-c2nn(-c3ccccc3)cc2C(=O)NCC2CCCO2)c1 (stereo not shown)	2.13
CCC(C)(C(=O)NC1CCCCC1)N(C(=O)CNC(=O)c1ccccc1)c1c(C)n(C)n(-c2ccccc2)c1=O (stereo not shown)	10.1
CN1CCN(c2nc3c(c(=O)n(C)c(=O)n3C)n2Cc2cccc3ccccc23)CC1	-5.1
O=C(NCCOC(=O)c1ccccc1)c1ccccc1	10.2

Compound	hERG current change (%, negative = inhibition) at 10uM [%]
COc1ccc(C(C(=O)NC2CCCCC2)N(Cc2cccnc2)C(=O)c2snc(C(N)=O)c2N)cc1 (stereo not shown)	-11.8
CN(C)CCCN(C(=O)c1ccco1)c1nc2c(F)cccc2s1.Cl	-73.2
C[C@H]1CN=C(Nc2ccccc2)N1CC1CCCCC1	0.474
CN(C)C(CNS(=O)(=O)c1ccc(Br)cc1)c1cccnc1 (stereo not shown)	-11.3
CCOc1ccc(C(=O)NCC(=O)Nc2ncccc2C)cc1OCC	18
CCc1cc(Cn2nc(-c3ccccc3)cc2C(=O)NCC2CC2)on1	-51.8
CCN(Cc1ccccc1)C(=O)COC(=O)c1c(C)nsc1NC	-6.97
COC(=O)c1cc(S(=O)(=O)NCC2CCN(Cc3cccc(Cl)c3)CC2)c[nH]1	-41.9
Cc1cccc(NC(=O)CSCC(=O)Nc2cc(S(=O)(=O)N3CCOCC3)ccc2OC(C)C)c1	-87.2
O=C(COc1ccc(NC(=O)c2ccccc2[N+](=O)[O-])cc1)c1ccc(F)cc1	2.93
O=C(CCN1C(=O)COc2ccccc21)NCCCN1CCN(c2ccc(F)cc2)CC1	-63.7
O=C(NCCN1CCCCC1)Nc1ccc(Br)cc1	-52.4
CC1CC(C)CN(CCCNC(=O)c2c(O)nc3ccccn3c2=O)C1 (stereo not shown)	6.75
O=C(CN1CCN(c2ccc([N+](=O)[O-])cc2)CC1)c1ccccc1	-75
O=[N+]([O-])c1ccc(S(=O)(=O)Nc2ccc3c(c2)OCCO3)cc1	3.95
C=CCc1cccc(CNc2ccc(S(=O)(=O)Nc3nccnc3OC)cc2)c1O	-9.98
CN=CC1=C(O)c2ccccc2C1=O	14.7
CC(=O)NC1(c2cccc(F)c2)CCN(CC(=O)NC(C)C)CC1	9.55
COC(=O)c1cc(S(=O)(=O)NCC2CCN(Cc3ccc(C)cc3)CC2)c[nH]1	-73.8
O=C(N/N=C/c1cccnc1)c1cc(-c2cccs2)nc2ccccc12	-20
COC(=O)C1C(=O)C=C(Nc2ccc(F)cc2F)CC1c1ccccc1 (stereo not shown)	-16.9
COc1ccc(C)cc1Nc1n[n+](-c2ccccc2)c(-c2ccc(SC)cc2)s1.[Cl-]	-1.4

Compound	hERG current change (%, negative = inhibition) at 10uM [%]
COc1ccc(S(=O)(=O)N(CC(N)=O)C2CCCCC2)cc1Cl	4.39
CC(C)=CCc1c(O)ccc2c1OC(c1ccc(O)c(O)c1)CC2=O (stereo not shown)	9.78
Nc1ccccc1C#Cc1ccc([N+](=O)[O-])cc1	1.66
CCC1=C(c2ccc(C)cc2)S(=O)(=O)N=C1N1CCC(C(=O)NCCCN2CCCCC2)CC1	20.5
CCCCCOc1ccc(CSCCNC(=S)Nc2ccccc2)cc1	-5.94
C=CCN1C(=O)NC(=O)/C(=C/c2ccoc2)C1=O	20.5
COc1ccc(C)cc1NC(=O)C(C)N1CCOCC1.Cl (stereo not shown)	9.06
O=C(CCCn1nnc2ccccc2c1=O)N[C@@H](Cc1ccccc1)C(=O)O	13
CN(C)C(=O)Oc1ccc(OCc2n(C)c3ccccc3[n+]2C)cc1.[Cl-]	5.79
CN(C)CCN(C(=O)c1ccc(C(=O)c2ccccc2)cc1)c1nc2cc3c(cc2s1)OCO3.Cl	3.43
Cc1sc2nc(CSc3ccccc3)nc(N3CCN(C)CC3)c2c1C	-58.5
O=C(c1ccc(F)cc1)N1CCC2(CC1)OCCO2	19
CCn1c(SCC(=O)NC(C)(C)C)nnc1-c1ccoc1C	-18.5
O=C(OC1CCOC1=O)c1ccc(CO)cc1 (stereo not shown)	27.4
COc1ccc(/C=C/C(=O)NCCCN2CCOCC2)cc1	-29.4
COC(=O)C1=C(C(=O)c2ccccc2)C(c2cccs2)n2nnnc2N1 (stereo not shown)	19.8
O=C1c2cccc3cccc(c23)C(=O)N1OS(=O)(=O)c1ccc(Br)cc1	24.2
CCCc1ccc(-c2cc(C(=O)N/N=C/c3ccc([N+](=O)[O-])o3)c3ccccc3n2)cc1	-1.61
Cc1ccsc1C(=O)N1CCCC(CCC(=O)NCc2ccccc2F)C1 (stereo not shown)	-7.46
CN1c2ccccc2Oc2nnc(N3CCN(Cc4ccccc4)CC3)cc21	-78
Cc1nnc2c(NC3CCCC3)nc3ccccc3n12	-37.3
CCC1Oc2ccc(C)cc2N(CC(=O)NCCC2=CCCCC2)C1=O (stereo not shown)	-16

Compound	hERG current change (%, negative = inhibition) at 10uM [%]
CCN1CCCC1CN(Cc1cc2cc(C)ccc2[nH]c1=O)C(=O)Nc1ccccc1OC (stereo not shown)	-60
Cc1ccc(Cn2nnc3c(=O)[nH]c(C4CCCN(C(=O)Nc5ccc(F)cc5)C4)nc32)cc1 (stereo not shown)	-5.1
CCOC(=O)c1[nH]c2ccc(Br)cc2c1NC(=O)CCN1CCCC(C)C1 (stereo not shown)	-73.1
Cn1ccnc1SCC(=O)n1c2c(c3ccccc31)CCCC2	-4.61
NC(=O)Nc1ccc(C(=O)OCC(=O)N2CCc3ccccc3C2)cc1	5.29
COc1ccc([N+](=O)[O-])cc1N(CC(O)CN1CCCCC1)S(=O)(=O)c1ccccc1 (stereo not shown)	-11.2
CCOC(=O)c1oc2ccc(/C=N/O)c(Cl)c2c1C	37.3
CNc1nc(N(C)C)nc(N(C)C)n1	-7.71
O=C(c1cnn2ccccc12)N1CCc2ccccc21	0.772
CCOC(=O)N1CCN(C(=O)CSc2nnc(CNC(=O)c3ccccc3F)o2)CC1	6.37
COc1ccc(-c2nn(-c3ccccc3)cc2C(=O)NC(=S)N2CCOCC2)cc1OC	30.1
O=C(c1ccccn1)C1CCCN(Cc2nc(Cc3cccc(F)c3)no2)C1 (stereo not shown)	-5.63
Cc1ccc(CC(=O)NC2CCN(Cc3ccccc3)CC2)cc1	-12.7
CN(C)c1cc[n+](CC(=O)Nc2cc(C(F)(F)F)ccc2Cl)cc1.[Cl-]	7.63
COc1ccc(S(=O)(=O)N(C)CC(=O)N2CCC(C)CC2)cc1Cl	-0.646
Cc1ccc(-n2c3nc(=O)[nH]c(=O)c-3cc3cc([N+](=O)[O-])ccc32)cc1	-57.6
COC(=O)CNC(=O)c1ccc(C)s1	-0.614
CCOC(=O)C1CCN(CCC(=O)Nc2ccc(F)cc2)CC1	-31
COCCn1nnnc1C(CC(C)C)N1CCN(c2nc3ccccc3s2)CC1 (stereo not shown)	-9.4
